Here are results for 30 molecules from PubChem BioAssay (NCATS).

Results filed as inconclusive are left out. Unmarked numbers belong to inactive results. Activity calls are given as the source filed them. Calls come from the whole dose curve; as a rule, active = well fitted curve in the direction sought with a large enough effect; inconclusive = small, poorly fitted or top-dose-only effect, or another doubt; inactive = no such curve, though single readings can be large; an effect the other way counts as inactive or inconclusive.

For assay [1], the system named is Zika virus NS2B-NS3 protease (unlinked complex). The assay is described as follows: Primary screen GU Rhodamine qHTS for Zika virus inhibitors: Unlinked NS2B-NS3 protease assay (AID 1347159). Note: nearly all actives have a fitted effect of over 60% in size. Note: potency is the fitted concentration of half-maximal effect. The following applies: Recombinant ZIKV NS2B-NS3 protease, Rhodamine110 substrate fluorescence; series mostly up to 107 µM. The gist of the method:
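Enzyme 25 nM in Tris-HCl pH 8.0 + 0.01% Tween 20; compounds up to 114 microM, 15 min RT dark; + Rhod110 substrate 1.5 microM; read t0 and 15 min; delta fluorescence → % inhibition → 4-parameter Hill fit.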

For assay [2], the system named is Zika virus NS2B-NS3 protease (linked construct). The assay is described as follows: Primary screen NINDS Rhodamine qHTS for Zika virus inhibitors (AID 1347160). Note: nearly all actives have a fitted effect of over 55% in size. Note: potency is the fitted concentration of half-maximal effect. Particulars: purified NS2B-NS3 protease, Rhodamine110 substrate fluorescence; series mostly up to 57.1 µM. The gist of the method:
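Enzyme (25 nM, linked NS2B-NS3) was preincubated 15 min with compound in 10 mM Tris-HCl pH 8.0, 0.01% Tween 20. Rhodamine110 substrate (1.5 microM) was then added and fluorescence read at start and after 15 min.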

Assay [3] can be described thus: Confirmatory screen NINDS Rhodamine qHTS for Zika virus inhibitors (AID 1347161). Note: potency is the fitted concentration of half-maximal effect; nearly all actives have a fitted effect of over 60% in size. The following applies: purified enzyme assay, Rhodamine110 substrate fluorescence, 15 min; series mostly up to 114 µM. A digest of the protocol: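 In 10 mM Tris-HCl pH 8.0 containing 0.01% Tween 20, linked NS2B-NS3 protease (25 nM final) is exposed to test compounds for 15 min. Cleavage of 1.5 microM Rhodamine110 substrate is tracked by fluorescence over 15 min.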

The test system of assay [4] is Zika virus NS2B-NS3 protease (linked). Briefly: 384 well plate NINDS AMC confirmatory qHTS for Zika virus inhibitors (AID 1347163). Note: nearly all actives have a fitted effect of over 50% in size. Note: potency is the fitted concentration of half-maximal effect. Particulars: Recombinant NS2B-NS3 protease, Ac-VKTGKR-AMC fluorescence; series mostly up to 100 µM. The gist of the method:
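Enzyme (5, 30 or 60 nM final) first met test compounds for ~15 min. The AMC-tagged peptide Ac-VKTGKR-AMC followed at 30 microM. Fluorescence was then recorded at 25 min and scaled against no-enzyme and no-inhibitor wells.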

A short description of assay [5]: Vero cells viability qHTS for Zika virus inhibitors (AID 1347167). The following applies: cytotoxicity counter-screen (Zika); series mostly up to 45.9 µM. A digest of the protocol:
(§1)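 Luminescent ATP readout (CellTiter Glo) after 30 min at 37 degrees C gives viability; cells in DMEM + 4% FBS were treated 24 to 48 hours with compound, following overnight attachment.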

The nature of assay [6]: HepG2 cells viability qHTS for Zika virus inhibitors (AID 1347168). Particulars: Zika counter-screen; series mostly up to 45.9 µM. A digest of the protocol: as §1
The nature of assay [7]: Tertiary RLuc qRT-PCR qHTS assay for Zika virus inhibitors (AID 1347169). Note: nearly all actives have a fitted effect of over 55% in size. Note: potency is the fitted concentration of half-maximal effect. Particulars: infected Vero cells, reporter luminescence, 48-72 h; series mostly up to 45.9 µM. The gist of the method: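 Vero cells (1,000/well) infected with recombinant ZIKV-RLuc (Cambodian) at MOI 1-2 after compound addition, 48-72 hrs at 37 degrees C. Live-cell Renilla luciferase substrate added; luminescence read after 1-1.5 hrs.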

Assay [8] relates to Zika virus NS2B-NS3 protease (linked construct). Briefly: 384 well plate NINDS Rhodamine confirmatory qHTS for Zika virus inhibitors (AID 1347164).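 Note: fluorescence from protease cleavage of Ac-LKRR-rhodamine 110 substrate; potency is the fitted concentration of half-maximal effect; nearly all actives have a fitted effect of over 65% in size.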 Particulars: rhodamine-110 peptide substrate fluorescence; series mostly up to 100 µM. A digest of the protocol:
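Linked NS2B-NS3 protease (final 5, 30 or 60 nM) preincubated ~15 minutes with compounds, then 10 microM Ac-LKRR-Rhodamine 110 added. Fluorescence (485/538 nm) read after 25 minutes at room temperature, normalized to no-enzyme and no-inhibitor controls.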

Assay [9] can be described thus: OV-KATE Cancer Cell Toxicity qHTS against the NCATS CANVASS Library (AID 1347345). Note: potency is the fitted concentration of half-maximal effect. Particulars: OV-KATE cells viability, CellTiter-Glo luminescence, 72 h. The gist of the method: (§2)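 1000 cells/well; 4 h settle; 11-pnt titration; 72 h, 37 degrees C, 5% CO2; CellTiter-Glo, 15min RT; luminescence read.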
Assay [10] can be described thus: HPAF-II Cancer Cell Toxicity qHTS against the NCATS CANVASS Library (AID 1347346). Note: potency is the fitted concentration of half-maximal effect; nearly all actives have a fitted effect of over 55% in size. Particulars: HPAF-II viability, CellTiter-Glo ATP luminescence, 72 h. A digest of the protocol:
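Using 1000 HPAF-II cells per well, we titrated compounds over 11 concentrations for 72 h at 37 degrees C/5% CO2, with bortezomib as control. Cell survival was quantified by CellTiter-Glo luminescence.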

Assay [11] can be described thus: UWB1.289 Cancer Cell Toxicity qHTS against the NCATS CANVASS Library (AID 1347347). Note: potency is the fitted concentration of half-maximal effect; nearly all actives have a fitted effect of over 60% in size. Particulars: UWB1.289 viability, CellTiter-Glo luminescence, 72 h. A digest of the protocol: as §2
Assay [12] can be described thus: OV-SAHO Cancer Cell Toxicity qHTS against the NCATS CANVASS Library (AID 1347348). Note: potency is the fitted concentration of half-maximal effect; nearly all actives have a fitted effect of over 55% in size. The following applies: OV-SAHO viability, CellTiter-Glo luminescence, 72 h. The gist of the method:
as §2

Assay [13] can be described thus: Panc-1005 Cancer Cell Toxicity qHTS against the NCATS CANVASS Library (AID 1347349). Note: potency is the fitted concentration of half-maximal effect; nearly all actives have a fitted effect of over 60% in size. Particulars: Panc-1005 viability, CellTiter-Glo luminescence, 72 h. The gist of the method: as §2
Assay [14] can be described thus: SW1088 Cancer Cell Toxicity qHTS against the NCATS CANVASS Library (AID 1347350). Note: potency is the fitted concentration of half-maximal effect; nearly all actives have a fitted effect of over 75% in size. The following applies: SW1088 viability, CellTiter-Glo luminescence, 72 h. The gist of the method: as §2
The nature of assay [15]: U-118MG Cancer Cell Toxicity qHTS against the NCATS CANVASS Library (AID 1347351). Note: potency is the fitted concentration of half-maximal effect. Particulars: U-118MG viability, CellTiter-Glo luminescence, 72 h. A digest of the protocol: as §2
Assay [16] can be described thus: COV-362 Cancer Cell Toxicity qHTS against the NCATS CANVASS Library (AID 1347352). Note: potency is the fitted concentration of half-maximal effect. Particulars: COV-362 viability, CellTiter-Glo luminescence, 72 h. The gist of the method:
(§3)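 Using an ATP-based luminescent reagent after three days of treatment, toxicity is scored across an eleven-concentration range in wells holding 1000 cells each.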

Assay [17] can be described thus: A2780 Cisplatin Sensitive Ovarian Cancer Cell Toxicity qHTS against the NCATS CANVASS Library (AID 1347353). Particulars: A2780 ovarian cancer viability, ATPLite luminescence, 72 h. The gist of the method:
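Quantitative HTS format: eleven compound concentrations applied to pre-seeded cells, 72 h incubation at 37 °C, then ATP detection by luminescence.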

Assay [18] in a line: UWB1.289-WTBRCA1 Cancer Cell Toxicity qHTS against the NCATS CANVASS Library (AID 1347354). Note: potency is the fitted concentration of half-maximal effect. Particulars: UWB1.289-WTBRCA1 viability, CellTiter-Glo luminescence, 72 h. The gist of the method: as §3

Consider `OC(CC1c2ccccc2-c2cncn21)C1CCCCC1` (centres undefined), for which the Potency entry in assay [1] and in assay [2] was “inactive” in each case.
For `CC(C)(O)C(=O)N1CCN(c2ccc(C(F)(F)F)c(C3=C(c4c[nH]c5ccccc45)C(=O)NC3=O)c2)CC1`, the Potency result in assay [1] and in assay [2] was “inactive” throughout.
For `C[C@@H](NC(=O)c1ccc(C#Cc2cccc(F)c2)cn1)C(C)(C)O`, the Potency result in assay [1] and in assay [2] was “inactive” throughout.
As for `CC(C)C(C)C(O)C1CC23CC(=O)C4(O)C(=C2CCC3C1C)C=CC1(O)CC(O)CCC14C` (centres undefined), the Potency result in assay [1] and in assay [2] was “inactive” in each case.
In the case of `C=CC(=O)N1CCN(C(=O)CNc2cc(-c3ccccc3Cl)c(Cl)cc2OC)CC1`, the Potency entry in [1] and in [2] was “inactive” throughout.
For the molecule `Cc1csc(N(C(=O)CSc2ccc(-c3ccccc3)nn2)C2CC2)n1`, the Potency result in assay [1] and in assay [2] was “inactive” in each case.
For `C=C1C(=O)O[C@H]2C[C@@H](C)[C@@H]3CCC(=O)[C@@]3(C)C[C@H]12`, the Potency entry in assay [1] and in assay [2] was “inactive” each time.
For the molecule `O=C(NC[C@H]1CN(c2ccc(N3CCOCC3=O)cc2)C(=O)O1)c1ccc(Cl)s1`, the Potency entry in assay [1] and in assay [2] was “inactive” in each case.
As for `O=S(=O)(NCc1cccc2ccccc12)c1cc(Cl)c(Oc2cccc(N3CCNCC3)c2)s1`, the Potency entry in assay [1] and in assay [2] was “inactive” throughout.
For `CCC[C@H](N[C@H]1CCc2cc(F)cc(F)c2C1)C(=O)Nc1cn(C(C)(C)CNCC(C)(C)C)cn1`, the Potency result in assay [1] and in assay [2] was “inactive” throughout.
`Fc1ccc(-c2nc(-c3c(F)cccc3F)[nH]c2-c2ccncc2)cc1`: the Potency entry in assay [1] and in [2] was “inactive” in each case.
Consider `NC(=O)C1=CC2C3C=CC2C(OC3=O)O1` (centres undefined), for which the Potency entry in [1] and in [2] was “inactive” throughout.
For the molecule `Fc1ccc(-c2nc(-c3ccccc3F)[nH]c2-c2ccncc2)cc1`, the Potency result in assay [1] and in assay [2] was “inactive” in each case.
Take `COC1CC(=O)C23C(=O)NC(CC(C)C)C2C(C)C(C)=CC3/C=C(\C)CCCC1O` (centres undefined): the Potency result in assay [1] and in assay [2] was “inactive” in each case.
As to `COc1ccc(CN2CCN(C(=O)CCNC(=O)c3ccc(C(C)(C)C)cc3)CC2)cc1`, the Potency result in assay [1] and in [2] was “inactive” each time.
As for `COC1CC(O[C@H]2CC[C@]3(C)C4CC[C@@]5(C)C(=O)[C@]4(CC[C@@H]3C2)CC[C@@H]5C2=CC(=O)OC2)OC(C)C1OC1OC(COC2OC(CO)C(O)C(O)C2O)C(O)C(O)C1O` (some centres undefined), the Potency result in assay [1] and in [2] was “inactive” in each case.
As for `O=C(Nc1ccc2[nH]c(=O)oc2c1)C(=O)N1CCC(Cc2ccc(F)cc2)CC1`, the Potency result in assay [1] and in assay [2] was “inactive” throughout.
Regarding `Cc1nc2c(C(F)(F)F)cccc2nc1-c1ccc(-c2cccc(S(C)(=O)=O)c2)cc1`, the Potency result in assay [1] and in assay [2] was “inactive” in each case.
`C/C1=C\[C@@H](C)C[C@@H](C)[C@@H](Cc2cnco2)OC(=O)/C(C)=C/[C@@H](C)C[C@@H](C)[C@@H](Cc2cnco2)OC1=O`: the Potency entry in [1] and in [2] was “inactive” each time.
On to `COc1ccc(NC(=O)c2ccc(-c3ccc(-c4nnc(C)o4)cc3C)cc2)cc1N1CCN(C)CC1`, for which the Potency entry in assay [1] and in assay [2] was “inactive” in each case.
Consider `CC(C)=C[C@@H]1[C@H](CO[C@@H]2O[C@H](CO)[C@@H](O)[C@H](O)[C@H]2O)C1(C)C`, for which the Potency result in assay [1] and in assay [2] was “inactive” in each case.
`COc1cc(O)c2c(c1)C1OC1C[C@H](O)[C@H](O)C(=O)/C=C\C[C@H](C)OC2=O` (some centres undefined): the Potency result in [1] and in assay [2] was “inactive” throughout.
`CC(C)C[C@@H]1NC(=O)[C@@H](Cc2ccccc2)NC(=O)C(CCCCCC(=O)C2CO2)NC(=O)[C@@H]2CCCCN2C1=O` (some centres undefined): the Potency result in assay [1] and in assay [2] was “inactive” in each case.
In the case of `CN1CCC(c2cn(C)c3ccc(OS(=O)(=O)c4c(F)cccc4F)cc23)CC1`, the Potency entry in assay [1] and in assay [2] was “inactive” throughout.
Consider `CCCCCCOC(=O)/N=C(\N)c1ccc(NCc2nc3cc(C(=O)N(CCC(=O)OCC)c4ccccn4)ccc3n2C)cc1`, for which the Potency result in [1] and in assay [2] was “inactive” in each case.
In the case of `O=C(O)c1ccc(S(=O)(=O)N(Cc2ccc(OC(F)(F)F)cc2)c2ncc(C(F)(F)F)cc2Cl)cc1`, the Potency was 4.47 µM (active) in assay [1], 3.93 µM (active) in assay [3], 2.51 µM (active) in assay [4] and 18.6 µM (active) in assay [7]. The result in assay [5] and in assay [6] was inactive.
With `O=C(Nc1ccc(-c2ccc(Cl)c(Cl)c2)cc1)C1=C(O)c2ccccc2S(=O)(=O)N1`, the Potency is 2.82 µM (active) in assay [1]; 3.98 µM (active) in [2]; 2.48 µM (active) in [3]; 44.7 µM (active) in assay [8]; 26.2 µM (active) in assay [7]. The Potency entry in [4] is “inactive”. Besides, the molecule was classed as inactive in assay [5] and in [6].
For `O=C1C(Cc2ccc(O)cc2)N2C(=O)CCN(C(=O)NCc3ccccc3)C2CN1Cc1cccc2ccccc12` (centres undefined), the Potency result in assay [2] was “inactive”.
For the molecule `CC(C)CC(=O)c1c(O)cc2c(c1O)C(CC(C)C)C1=C(O2)C(C)(C)C(=O)C(C)(C)C1=O` (centres undefined), the Potency in [1] is 8.91 µM (active); in [2], 7.82 µM (active); in assay [9], 18.8 µM (active); in [10], 13.3 µM (active); in [11] it was 13.3 µM (active); in assay [12], 11.8 µM (active). The Potency in assay [13] is 14.9 µM (active); in assay [14] it was 7.49 µM (active); in assay [15] it was 10.6 µM (active); in assay [16] it was 13.3 µM (active); in assay [17] it was 16.6 µM (active); in assay [18] it was 18.8 µM (active).
Regarding `CC(O)(C(=O)O)C1CCC2(C)C1CCC1(C)C2CCC2C3(C)CCC(O)C(C)(COC4OC(CO)C(O)C(O)C4O)C3CCC21C` (centres undefined), the Potency in [1] is 7.94 µM (active); in assay [3], 13.1 µM (active); in assay [4], 39.8 µM (active); in [8], 12.6 µM (active). Moreover, the molecule was classed as inactive in assay [5] and in assay [6]. Also, the Potency result in assay [7] is “inactive”.
